Results from the supplement of paper PMC6555819.

Test system: VDR:RXRa (NR concentration 270 nM, RXRa partner concentration 90 nM)
Test: PBM binding z-score (relative to random genomic background probes); higher = stronger binding; sequences stand for … in GC…GCGATTGACAGCGTAGAATGAAGG
Procedure: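 Protein-binding microarray (Agilent 4x180K custom design, double-stranded 60-nt probes: 5' GC cap, 34-nt variable region, 24-nt constant primer region; full probe sequence given). Purified or IVT nuclear receptor:RXRα heterodimers (3:1 NR:RXRα, mostly 270:90 nM) or homodimers were incubated for 1 h in PBS with 2% milk and no ligand, then detected with Alexa488 antibodies. Fluorescence from o1-orientation probes (~5 replicates averaged) was converted to z-scores against 500 random hg19 background probes. Variable regions are seed direct-repeat (DR0–DR5) sites, all their single-nucleotide variants and half-site ablations.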

Sequence | PBM binding z-score
TTATCAAGGTGAAAGGTCGTTGATGCACGCCTTG | 3.29
TTACCAAGGTGAACTGAGGTCGTTGATCCAACTC | 5.77
TCGAGTACGTTACGGGGGCATTCAGGGATGAAGA | 3.76
TATACAGGGTCAAAGGGCAGAGTACGAATGTCGA | 5.43
CGAACTAGATCACCAGGACAGTGAAGAGGTTGGA | -0.366
CAAACTAGGTCACGAAAGGTCAAAGCCGAATGAC | 6.5
CCTAGTTGGGCAGGAGGTCACACACCGGATATGA | 3.09
AGATGTAGGTTAGGGTCATTCAGAAAGTAGGGAA | 4.32
CGAACTAGGTCACCAGGAGAGTGAAGAGGTTGGA | 1.71
CAACCTAGGTCACCGGAAGGTCAAAGTCCGCATG | 6.51
CGTCCAAGGTCAAGGTCACTGAAAGAGACTCGAA | 5.49
CCTTACGGGTCACTCCAGGTTCTAGCATCGGAGT | 3.59
ATATGTAGGTTAGGGTCATTCAGAAAGTAGGGAA | 4.7
GATACAGGGTCAGCTTGAGGCCAGAGTATGGAAA | 3.33
CCTTACGGGTCAGGGTTATAGCACGGGTGGTACG | 2.26
ATATGTAGGTTAGGGTCAATCAGAAAGTAGGGAA | 3.8
CAAACTAGGTCACGAAAGGGCAAAGTCGAATGAC | 5.28
CCTACGGGGCCAAAGGTCATTGATTCCAATGCTC | 5.3
TCATATAGGTTAAAGGTGAAAGTCGGTGTGGTAA | 3.02
CAAACTAGGTCACGAAAGGTCAAAATCGAATGAC | 6.51

Sequence | PBM binding z-score
TCGAGTAGGTTACTGGGGCATTCAGGGATGAAGA | 0.313
CGCCCAAGGTCAGCAGGTCAGTGAAAGCGACGTG | 3.83
TCTCGGAGGACACGAAAGGTGAGAGCTCGACATC | 0.263
CCTTACGGGTCACTCTAGGTTATAGCATCGGAGT | 3.67
CTCGAAAGGTCGGTTGAGGTCAGTATACGGATAA | 6.09
CGAACGAGGTCAGAACAGGACAGTGAAGGATGAT | 3.67
GATACGGGGTCAGCTAGAGGCCAGAGTATGGAAA | 5.72
ATATGAAGGTTATCGGGTCATTCAGTTTGCGCAT | 5.41
TCTCGGAGGACACGAAACGTCAGAGCTCGACATC | -0.163
CGAACAAGGTCAAAGGACAGTGAAAGGCGACGTA | 3.93
CGTCAAAGTTCAAGGCAACGTAACAGAAAGCAGC | 3.3
CCTTACAGGTCAAGGTTATAGCACGGGTGGTACG | 3.41
CAAACTAGGTCAAAGGTCAAACTCGAGCCAACCA | 6.96
ACTTACGGGTCAAGGAGGTTATAGCACGCGTATA | 6.7
CCGAGTAGGTTACGAGGGAGCATTCAGTGCGAAT | 1.11
GATACAAGGTCAGCTAGAGGCCAGAGTATGGAAA | 3.19
TATACAGGGTCTAAGGCCAGAGTACGAATGTCGA | 0.486
CGTCCAAGGTAAGAGAGGTCAGTGAATGCCGAGT | 4
CGAACTAGGTCAAAGGGCAGTGAAAGGCGACGTA | 2.63
CTATGTAGGTTAAGAGGGTCATTCAGTTTGAAAG | 6.27
